High-throughput results (PubChem BioAssay)
Sampled rows, rich in hits. Any-hit rate of the full collection: about 18%.
IL1B secr inh: blocks inflammasome-driven IL-1 beta release; THP-1 LPS/ATP IL-1B secretion, AlphaLISA, 16 h; stronger effect = lower value; activity change, % at 57.5 µM; hit rate 4.7% among 360,000; AID 743279; in the data active = activity change below about -50%; inconclusive = mostly about -30% to -49%; note: % is set by controls: 0 for no effect and ±100 for the full control effect
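THP-1 cells pretreated 1 hr with compounds (up to 57.5 uM final), then stimulated with LPS (250 ng/mL final) plus ATP (1.25 mM final); secreted IL-1B measured by AlphaLISA after 16 hr, decreased signal indicating inhibition.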
HepG2 viability: kills HepG2 cells in TGF-b inhibitor counter-screen; HepG2 CAGA-GFP viability, ATP luminescence, 18 h; hit rate 0.76% among 410,000; Potency, µM (top dose mostly 46.1 µM), without a hit: at the top dose activity change, negative = cytotoxicity, actives largely listed as cytotoxic; note: potency is the fitted concentration of half-maximal effect
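HepG2 CAGA-GFP cells (1000/well, DMEM with 1% FBS) received compound, then TGF-beta at 500 pg/mL final, and were incubated 18 hours at 37 degrees C. Viability was read by CellTiter-Glo luminescence. Media-only wells were set as complete cell-killing and DMSO as no toxicity.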
TGFb inhibitor: TGF-b pathway inhibition; AID 588855; Potency, µM (series often up to 46.1 µM), without a hit: top-dose activity, negative = inhibition, most hits filed as inhibitors; hit rate 1.2% among 410,000; HepG2 CAGA-GFP TGF-b/SMAD3 reporter, GFP fluorescence, 18 h; TGF-beta stimulated, 500 pg/mL final; note: potency is the fitted concentration of half-maximal effect; % is set by controls: 0 for no effect and ±100 for the full control effect; nearly all actives have a fitted effect of over 65% in size
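Smad-responsive CAGA-GFP expression was quantified in HEPG2 cells exposed to compounds and 500 pg/mL final TGF-beta for 18 h at 37 degrees C; unstimulated wells defined full inhibition.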
DT40 TDP1 CPT: growth inhibition of DT40 Tdp1-/-;hTDP1 cells with camptothecin (screen for TDP1 inhibitors) | chicken DT40 Tdp1-/-;hTDP1 cells + 20 nM CPT, ATP luminescence, 48 h | Potency, µM (titrated, usually from 46.2 µM), inactives show at the top dose activity change, negative = growth inhibition, hits mostly inhibitors | hit rate 12% among 420,000; note: potency is the fitted concentration of half-maximal effect; % is set by controls: 0 for no effect and ±100 for the full control effect; nearly all actives have a fitted effect of over 55% in size
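Chicken DT40 Tdp1-/- cells stably complemented with human TDP1 were seeded at 400 cells/well in medium containing 20 nM camptothecin, exposed to pin-transferred compounds, and grown at 37 °C for at least 48 hr. Viability was read as ATP luminescence.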
TDP1 cell noCPT: qHTS for Inhibitors of human tyrosyl-DNA phosphodiesterase 1 (TDP1): qHTS in cells in absence of CPT; DT40 Tdp1-/- hTDP1 cells, no CPT, ATP luminescence, 48 h; Potency, µM (series often up to 46.2 µM), for inactives: top-dose activity change, negative = growth inhibition, most hits filed as inhibitors; hit rate 15% among 420,000; note: potency is the fitted concentration of half-maximal effect; % is set by controls: 0 for no effect and ±100 for the full control effect; nearly all actives have a fitted effect of over 55% in size
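Cells were dispensed at 400 per well, compounds added by pin tool, plates incubated ≥48 hr at 37 °C, then CellTiter-Glo added for 30 min at room temperature before luminescence reading. Line: DT40 Tdp1-/- complemented with hTDP1; camptothecin omitted.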
TDP1 block: blocks human tyrosyl-DNA phosphodiesterase 1. Q9NUW8. recombinant TDP1, AlphaScreen DNA substrate cleavage. Potency, µM (titrated, usually from 130 µM), without a hit: top-dose activity change, negative = inhibition, usual class: inhibitors. hit rate 0.28% among 350,000. AID 485290; note: potency is the fitted concentration of half-maximal effect; % is set by controls: 0 for no effect and ±100 for the full control effect; nearly all actives have a fitted effect of over 40% in size
Target sequence (Q9NUW8 whole entry, looked up): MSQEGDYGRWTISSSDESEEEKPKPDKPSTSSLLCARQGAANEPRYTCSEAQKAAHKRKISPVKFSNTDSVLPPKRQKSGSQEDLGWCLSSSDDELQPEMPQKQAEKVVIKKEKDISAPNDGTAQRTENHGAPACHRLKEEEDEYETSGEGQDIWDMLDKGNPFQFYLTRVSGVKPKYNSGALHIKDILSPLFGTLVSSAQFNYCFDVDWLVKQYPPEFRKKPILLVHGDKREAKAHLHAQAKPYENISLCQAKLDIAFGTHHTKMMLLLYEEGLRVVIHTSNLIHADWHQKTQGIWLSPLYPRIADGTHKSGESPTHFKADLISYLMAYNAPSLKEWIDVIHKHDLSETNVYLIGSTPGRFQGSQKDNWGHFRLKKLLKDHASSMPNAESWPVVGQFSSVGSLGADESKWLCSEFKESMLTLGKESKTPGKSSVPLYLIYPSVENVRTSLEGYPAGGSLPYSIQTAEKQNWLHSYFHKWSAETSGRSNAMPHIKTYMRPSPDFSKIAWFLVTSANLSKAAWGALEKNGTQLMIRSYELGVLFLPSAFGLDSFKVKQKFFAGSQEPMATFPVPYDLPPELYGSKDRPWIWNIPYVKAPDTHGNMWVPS
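AlphaScreen read-out: signal falls as enzyme removes the 3' tyrosine-FITC from a 5'-biotinylated DNA oligo (15 nM, 5 min, RT). Enzyme was E. coli-made recombinant Tdp1 at 1 nM, exposed to compound for 15 min beforehand; beads 10 ug/ml, 10 min.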
An asterisk follows results filed as active; ? = inconclusive; nt = no result shown; ! = not active in a repeat; [ ] = remark or other dose. Unless noted, calls come from the whole dose curve; as a rule, active = well fitted curve in the direction sought with a large enough effect; inconclusive = small, poorly fitted or top-dose-only effect, or another doubt; inactive = no such curve, though single readings can be large; an effect the other way counts as inactive or inconclusive.

SMILES | IL1B secr inh | HepG2 viability | TGFb inhibitor | DT40 TDP1 CPT | TDP1 cell noCPT | TDP1 block
CCN1CCN(Cc2ccc(NC(=O)c3ccc(C)c(NC(=O)c4c[nH]c5cc(C(F)(F)F)ccc5c4=O)c3)cc2C(F)(F)F)CC1 | -105.4* | 15.8µM*! | 11.2µM* | 4.61µM* | 4.11µM* | -1.2%
COc1ccc2ccccc2c1/C=N/NC(=O)c1sc(N)c(C#N)c1C | 0.0 | -8.5% | -38.2% | -3.2% | ? | 5.8%
CC1(C)Cc2c(c(N3CCOCC3)nc3snc(N)c23)CO1 | -107.5* | -47.3% | 10µM* | 2.82µM* | 2.51µM* | 3.2%
O=C1c2ccccc2C(=O)N1CCCCc1cn(C[C@H]2CC[C@H](Cn3cc(CCCCN4C(=O)c5ccccc5C4=O)nn3)O2)nn1 | -6.6 | -3.8% | -21.8% | ? | 20.6µM* | -0.1%[56.1 µM]
CN(C)CCCN(C(=O)c1cccs1)c1nc2cc3c(cc2s1)OCO3 | -10.0 | 3.0% | 4.4% | -17.8% | ? | 6.1%
COc1ccc(N2CCN(C(=O)C3CCC(Cn4c(=S)[nH]c5ccccc5c4=O)CC3)CC2)cc1 (centres undefined) | -7.7 | -32.9% | -13.1% | 14.6µM* | 23.1µM* | 8.7%
CCc1cccc(NC(=O)CCNS(=O)(=O)c2ccc3c(c2)oc(=O)n3C)c1 | 10.0 | 7.2% | 2.9% | -8.5% | 21.7% | 2.1%
CCSc1nn(CC(=O)Nc2ccc(C(=O)OC)cc2)c(N)c1S(=O)(=O)c1ccc(C)cc1 | nt | -12.8% | ? | 16.4µM* | 20.6µM* | 0.0%
CN(C)c1cccc(S(=O)(=O)N2CCCN(S(=O)(=O)c3ccc4c(c3)OCCO4)CC2)c1 | nt | nt | nt | nt | nt | 3.0%
O=C(Cn1c(=O)n(Cc2ccco2)c(=O)c2oc3ccccc3c21)Nc1ccc(F)c(Cl)c1 | nt | -20.9% | ? | ? | ? | 0.0%
O=C(C[N+]1(CCO)CCOCC1)c1ccc2ccccc2c1 | nt | 14.2% | 23.0% | 5.6% | -22.6% | nt
COc1ccc(Cl)cc1NC(=O)CN(C)CC(=O)Nc1ccccc1C(F)(F)F | -3.9 | 18.7% | -16.9% | -4.0% | -23.1% | 6.2%
O=C(/C=C/NNC(=O)c1ccccc1)c1ccc(Br)cc1 | 80.8 | -90.8% | 0.0% | 3.26µM* | 4.61µM* | 9.8%
Cc1cccc(N/C(=N/S(=O)(=O)c2ccccc2)c2ccccc2)n1 | -6.4 | -0.1% | 0.0% | ? | 1.3% | 2.0%
CN(C)C(CNC(=O)c1c(F)cccc1Cl)c1ccco1 (centres undefined) | 14.6 | -49.3% | 11.8% | 2.1% | -5.8% | 0.0%
O=C(CN1CCN(c2ccccc2F)CC1)Nc1ccccc1F | 12.3 | 3.7% | -11.1% | ? | -4.7% | 0.0%
Cc1ccc(OC(=O)c2ccc([N+](=O)[O-])cc2Cl)cn1 | -6.2 | -6.3% | 0.7% | -3.9% | 0.3% | nt
N#C/C(=C(/O)CN1CCN(c2ccccc2F)CC1)c1nc(-c2ccc(Cl)cc2)cs1 | -11.4 | -44.2% | 7.94µM* | 20.6µM* | ? | 7.9%
COc1ccc(N=C2O/C(=C/c3sc(=S)n(CC4CCCO4)c3O)N=C2C#N)cc1 (centres undefined) | -12.2 | -18.3% | -18.3% | ? | 29.1µM* | 9.4%
O=C(Cn1ncc2c3ccccc3n(Cc3ccccc3F)c2c1=O)NCc1ccccc1Cl | nt | -3.6% | -8.3% | 20.6µM* | 18.4µM* | 0.0%
COc1ccc(CCN2CCC(Nc3nc4ccccc4n3Cc3ccc(F)cc3)CC2)cc1 | -67.1* | -105.5% | ? | 14.6µM* | 7.31µM* | 5.5%
Cn1cc(CN2CCCC(C(=O)Nc3ccc(-c4cccc(F)c4)cc3)C2)cn1 (centres undefined) | -10.7 | -99.0% | ? | 20.6µM* | 11.6µM* | 1.9%
COc1cc(/C=N/NC(=O)c2ccc(-c3ccccc3)cc2)cc(OC)c1OC | -20.3 | -27.2% | -9.7% | 20.6µM* | ? | 5.1%
CCc1ccccc1NC(=O)c1sc2nc(C)cc(C)c2c1N | ? | 11.4% | 2.4% | 18.4µM* | ? | nt
Cc1cc(C)c(NC(=O)Cn2c(=O)n(Cc3ccc(C(=O)NCc4ccc5c(c4)OCO5)cc3)c(=O)c3ccccc32)c(C)c1 | nt | -23.7% | 0.0% | 6.51µM* | 7.31µM* | 5.5%
SMILES | IL1B secr inh | HepG2 viability | TGFb inhibitor | DT40 TDP1 CPT | TDP1 cell noCPT | TDP1 block
COc1ccccc1NC(=S)N(CCN1CCOCC1)Cc1ccccc1F | -10.0 | 2.6% | -0.8% | -0.9% | ? | 0.0%
COc1ccc(C(=O)C=CNNC(=O)c2ccc(Cl)cc2)cc1 | 147.8 | -31.3% | 12.6µM* | 3.26µM* | ? | nt
Nc1nc(SCC(=O)NCc2ccco2)[nH]c(=O)c1-c1ccccc1 | 27.7 | 7.6% | -2.0% | -7.0% | -7.8% | 0.0%
COc1ccc(-c2noc(-c3cccnc3N3CCN(c4ccc(OC)cc4)CC3)n2)cc1 | nt | 2.8% | ? | 14.6µM* | 8.2µM* | 5.7%
Cc1ccc(N)c(Cl)c1 | nt | nt | nt | nt | nt | 4.9%
O=S(=O)(c1ccc2c(c1)OCCO2)N1CCN(c2nc(-c3cccs3)nc3ccccc23)CC1 | nt | nt | nt | ? | ? | 1.0%
CN1Cc2c(N3CCOCC3)nc3sc(C(=O)c4ccccc4)c(N)c3c2CC1(C)C | -10.0 | -2.4% | 8.7% | 16.4µM* | ? | 8.3%
C[C@@H](C(=O)O)c1cccc(C(=O)c2ccccc2)c1 | nt | nt | nt | nt | nt | 8.6%
COc1ccc(C(=O)N/N=C/c2ccc(OC)c(OS(=O)(=O)c3ccccc3)c2)cc1 | 0.0 | -16.4% | -17.7% | -60.1% | 16.4µM* | 4.5%
O=C(CSc1ccccc1)Nc1nccs1 | 10.7 | -19.2% | -12.8% | 26.3% | -15.2% | 0.0%
O=C(Nc1cccc(C(F)(F)F)c1)N1CCN(C(=O)Nc2cccc(C(F)(F)F)c2)CC1 | 39.1 | -11.9% | 0.0% | -10.1% | -8.8% | -1.9%
CCc1ccc(C(=O)c2cn(CC(=O)NC3CCCCC3)c3nc(C)ccc3c2=O)cc1 | nt | -17.1% | -9.7% | 3.2% | 2.2% | -5.3%
C[C@@H]1CN([C@H](C)CO)C(=O)c2cccc(NC(=O)Nc3ccc(C(F)(F)F)cc3)c2O[C@H]1CN(C)S(=O)(=O)c1cccs1 | -54.6* | -27.8% | ? | 8.2µM* | 16.4µM* | 2.4%
CCCCN(CCCC)C(=O)C1CCN(S(=O)(=O)c2cccc3nsnc23)CC1 | nt | -15.6% | ? | 16.4µM* | 25.9µM* | 4.7%
COc1ccc(Nc2nc3ccc(C)cc3nc2-n2nc(C)cc2C)cc1Cl | nt | 1.8% | 28.5% | 1.3% | -5.8% | 0.0%
